A short description of experiment [1]: compounds binding Alexa647 anti-His antibody – biochemical, small-molecule microarray, 635 nm fluorescence, artefact control for SMM control protein annotation, primary screen (AID 1128).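 Further: score merges feature fluorescence with signal-to-noise for each printed compound spot.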 The following applies: higher = more signal.
In experiment [2] the test system is Human papillomavirus type 1a E7 protein (residues 1-88). In words: HPV1a E7 small-molecule binders, primary screen, biochemical, small-molecule microarray, residues 1-88, 635 nm (AID 1129). The note with it: small-molecule microarray binding, fluorescence 635 nm; higher = more signal.
The target of experiment [3] is Focal adhesion kinase 1 (Homo sapiens) (UniProt Q05397). Nature of the experiment: PTK2 protein binding on printed compound slides – biochemical, small-molecule microarray, 635/667 nm fluorescence, BSA, DTT, primary screen (AID 1130).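 Further: composite of spot emission at 667 nm and signal to noise over triplicate slides.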 The following applies: 635 nm fluorescence, higher = more signal.
For experiment [4], the system named is Fibrinogen (Alexa647-labelled). Nature of the experiment: Alexa647-fibrinogen binding to printed small molecules – biochemical, small-molecule microarray, 635/667 nm fluorescence, artefact control for SMM control-protein annotation, profiling panel (AID 1131).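 Further: z-score merges 667 nm fluorescence with per-spot signal-to-noise over triplicate slides.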 The following applies: fibrinogen-A647 binding fluorescence, higher = more signal.
The target of experiment [5] is Follistatin (Homo sapiens) (UniProt P19883). In words: FST protein binding to printed compounds – biochemical, small-molecule microarray, 635/667 nm fluorescence, primary screen (AID 1132). The note with it: 635 nm fluorescence, higher = more signal.
For experiment [6], the target named is Fibroblast growth factor 2 (Homo sapiens) (UniProt P09038). In words: basic fibroblast growth factor binding to printed compounds – biochemical, small-molecule microarray, 635/667 nm fluorescence, primary screen (AID 1133). The note with it: FGF2, fluorescence 635/667, higher = more signal.
Experiment [7] in a line: JC-1 mitochondrial potential readout, lung cancer cells – cell-based, A549, JC-1 fluorescence, basal, 24 h, 100 nL, profiling panel (AID 1138).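 Further: A549 lung adenocarcinoma cells under basal conditions with no added stimulus; test concentration not given here.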 The note with it: higher = more signal.
For another experiment, the system named is Lefty1. Nature of the experiment: Lefty1 protein binding to printed compounds – biochemical, small-molecule microarray, 635/667 nm fluorescence, primary screen (AID 1139). The note with it: fluorescence 635/667, higher = more signal.
Experiment [8] has as its system wheat germ agglutinin (Triticum aestivum), Alexa647-labelled. In words: Alexa647-WGA lectin binding to printed small molecules – biochemical, small-molecule microarray, 635/667 nm fluorescence, artefact control for SMM control-protein annotation, profiling panel (AID 1140).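 Further: score merges 667 nm feature emission with signal to noise over triplicate slides.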 The following applies: WGA-A647 binding, 635 nm fluorescence, higher = more signal.
Experiment [9] deals with Luciferin 4-monooxygenase (Photinus pyralis) (UniProt P08659). In words: inhibition of purified Photinus pyralis luciferase – biochemical, luminescence, purified enzyme, 2006 set, primary screen (AID 1141).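 Further: cell-free assay with purified firefly luciferase at 100 ng per well in PBS; test concentration not given here.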 The following applies: purified firefly luciferase, SteadyGlo luminescence, 30 min; higher = more signal, called active from +8 up or from −8 down.
For experiment [10], the system named is Wnt5a (protein binding on small-molecule microarray). In words: small molecules binding Wnt5a protein – biophysical, small-molecule microarray, 635/667 nm fluorescence, primary screen (AID 1142).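 Further: fluorescence read at 667 nm with signal to noise per printed feature.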 The note with it: 635 nm fluorescence, higher = more signal.
Experiment [11] can be described thus: ATP-based viability of Huh7 replicon cells – cell-based, CellTiter-Glo luminescence, basal, 48 h, cytotoxicity control for HCV replication inhibitor project, primary screen (AID 1143).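 Further: Huh7 hepatoma cells carrying a hepatitis C replication reporter with no stimulus; test concentration not given here.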 The following applies: higher = more signal, called active from +8 up or from −8 down.
Experiment [12] is described as follows: Pseudomonas biofilm growth suppression – PAO1 strain, BacTiter-Glo luminescence, LB-PBS, primary screen (AID 1144). The note with it: P. aeruginosa PAO1 biofilm, 12 h, higher = more signal.
Experiment [13] can be described thus: basal CRE-LacZ reporter activity in PC12 – cell-based, unstimulated, primary screen (AID 1145). The note with it: no forskolin, luminescence, 4.5 h, higher = more signal, called active from +8 up or from −8 down.
A short description of experiment [14]: forskolin-driven CRE-LacZ activity in PC12 – cell-based, CRE-LacZ reporter, forskolin-stimulated, primary screen (AID 1146).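 Further: PC12 cells with 6xCRE LacZ reporter stimulated by forskolin 10 µM; beta-galactosidase reporter signal reflecting CREB driven transcription.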 The following applies: luminescence, 4.5 h, higher = more signal, called active from +8 up or from −8 down.
For experiment [15], the target named is Streptavidin (Streptomyces avidinii) (UniProt P22629). Nature of the experiment: compounds binding control protein streptavidin – biophysical, small-molecule microarray, 635/667 nm fluorescence, artefact control for SMM compound annotation, primary screen (AID 1147).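 Further: signal reflects streptavidin binding to arrayed compounds as a control protein.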 The following applies: higher = more signal.
Experiment [16] in a line: probe aInhba binding on compound microarray – biochemical, small-molecule microarray, 635/667 nm fluorescence, primary screen (AID 1148).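 Further: score merges 667nm spot fluorescence with signal-to-noise for antibody binding to printed compounds.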 The following applies: higher = more signal.
Experiment [17] deals with Torsin-1A (Homo sapiens) (UniProt O14656). Nature of the experiment: TOR1A wild-type binding on microarray – cell lysate, small-molecule microarray, lysate, 635/667 nm, primary screen (AID 1149). The following applies: COS7 hTOR1A-WT lysate, 635 nm fluorescence, higher = more signal.
Experiment [18] shares this target. Nature of the experiment: torsin A mutant lysate binding on microarrays – cell lysate, small-molecule microarray, COS7 lysate, 635/667 nm fluorescence, primary screen (AID 1150).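 Further: score pools 667 nm emission and signal to noise measuring lysate protein binding.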 The note with it: COS7 hTOR1A mutant lysate, 635 nm fluorescence, higher = more signal.
Experiment [19] relates to Sonic hedgehog protein (Shh). Nature of the experiment: Sonic hedgehog microarray binding compounds – biochemical, small-molecule microarray, 635/667 nm fluorescence, primary screen (AID 1151).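 Further: Shh protein binding to compounds spotted on small-molecule microarray slides; score combines spot fluorescence intensity with signal-to-noise across triplicate slides.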 The note with it: 635 nm fluorescence, higher = more signal.

Active and inactive are the calls of the source. Unless noted, how the calls were made is not given here.

These results are taken from PubChem BioAssay.

Focal adhesion kinase 1 (Homo sapiens), sequence (Q05397 whole entry, looked up): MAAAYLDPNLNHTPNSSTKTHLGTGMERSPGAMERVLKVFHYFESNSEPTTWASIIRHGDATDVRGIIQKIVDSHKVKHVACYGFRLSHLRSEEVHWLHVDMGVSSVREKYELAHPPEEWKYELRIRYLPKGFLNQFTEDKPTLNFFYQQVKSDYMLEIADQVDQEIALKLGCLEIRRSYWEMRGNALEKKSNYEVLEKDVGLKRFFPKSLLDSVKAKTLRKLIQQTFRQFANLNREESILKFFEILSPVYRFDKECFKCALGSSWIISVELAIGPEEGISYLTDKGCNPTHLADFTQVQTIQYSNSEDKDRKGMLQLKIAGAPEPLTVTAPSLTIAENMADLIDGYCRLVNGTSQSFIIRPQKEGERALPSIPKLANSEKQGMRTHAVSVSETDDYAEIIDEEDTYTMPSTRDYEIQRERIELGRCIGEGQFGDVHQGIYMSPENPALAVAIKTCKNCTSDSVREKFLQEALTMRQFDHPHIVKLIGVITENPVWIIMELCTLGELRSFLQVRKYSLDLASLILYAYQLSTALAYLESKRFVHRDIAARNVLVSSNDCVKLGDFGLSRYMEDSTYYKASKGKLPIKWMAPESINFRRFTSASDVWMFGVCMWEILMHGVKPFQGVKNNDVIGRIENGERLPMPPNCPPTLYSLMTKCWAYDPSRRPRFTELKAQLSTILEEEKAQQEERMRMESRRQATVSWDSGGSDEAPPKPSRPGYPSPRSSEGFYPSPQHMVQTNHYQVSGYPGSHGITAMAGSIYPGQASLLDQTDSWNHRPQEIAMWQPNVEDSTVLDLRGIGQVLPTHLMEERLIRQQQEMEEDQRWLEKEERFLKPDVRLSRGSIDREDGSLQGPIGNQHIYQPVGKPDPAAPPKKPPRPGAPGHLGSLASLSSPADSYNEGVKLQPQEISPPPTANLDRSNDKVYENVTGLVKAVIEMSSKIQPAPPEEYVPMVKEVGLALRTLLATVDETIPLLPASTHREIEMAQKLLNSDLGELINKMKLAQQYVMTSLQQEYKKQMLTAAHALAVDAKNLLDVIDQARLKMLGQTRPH
Fibroblast growth factor 2 (Homo sapiens), sequence (P09038 whole entry, looked up): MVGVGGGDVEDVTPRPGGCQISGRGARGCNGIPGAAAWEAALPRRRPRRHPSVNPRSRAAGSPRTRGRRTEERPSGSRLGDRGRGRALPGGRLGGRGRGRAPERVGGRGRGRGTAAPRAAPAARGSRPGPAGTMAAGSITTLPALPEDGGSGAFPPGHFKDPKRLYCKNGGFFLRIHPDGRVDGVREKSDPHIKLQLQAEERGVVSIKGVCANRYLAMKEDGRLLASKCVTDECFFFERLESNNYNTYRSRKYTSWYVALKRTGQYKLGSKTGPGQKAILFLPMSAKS
Torsin-1A (Homo sapiens), sequence (O14656 whole entry, looked up): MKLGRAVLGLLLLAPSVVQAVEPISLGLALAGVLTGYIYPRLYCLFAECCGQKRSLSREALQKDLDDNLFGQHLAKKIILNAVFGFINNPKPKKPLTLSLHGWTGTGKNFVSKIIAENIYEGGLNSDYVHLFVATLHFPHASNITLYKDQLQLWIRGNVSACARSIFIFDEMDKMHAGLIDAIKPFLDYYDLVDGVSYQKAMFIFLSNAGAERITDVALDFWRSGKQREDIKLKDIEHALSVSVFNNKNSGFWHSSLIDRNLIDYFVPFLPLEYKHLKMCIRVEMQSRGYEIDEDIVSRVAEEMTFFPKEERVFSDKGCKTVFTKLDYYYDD
Luciferin 4-monooxygenase (Photinus pyralis), sequence (P08659 whole entry, looked up): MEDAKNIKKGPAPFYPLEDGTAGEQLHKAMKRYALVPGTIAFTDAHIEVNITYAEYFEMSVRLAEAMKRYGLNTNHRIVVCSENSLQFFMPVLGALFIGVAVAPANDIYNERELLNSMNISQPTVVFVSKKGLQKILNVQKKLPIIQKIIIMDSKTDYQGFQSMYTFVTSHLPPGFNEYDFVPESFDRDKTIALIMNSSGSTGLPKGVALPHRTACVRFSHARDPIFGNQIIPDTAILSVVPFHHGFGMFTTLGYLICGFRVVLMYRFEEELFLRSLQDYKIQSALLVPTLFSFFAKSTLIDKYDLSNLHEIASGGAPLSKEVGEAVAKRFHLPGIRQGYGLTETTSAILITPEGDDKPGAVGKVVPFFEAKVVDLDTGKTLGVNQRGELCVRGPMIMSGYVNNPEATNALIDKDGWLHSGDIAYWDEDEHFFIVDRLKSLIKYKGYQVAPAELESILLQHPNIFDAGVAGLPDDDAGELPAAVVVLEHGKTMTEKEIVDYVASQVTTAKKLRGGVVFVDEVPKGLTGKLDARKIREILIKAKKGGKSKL
Follistatin (Homo sapiens), sequence (P19883 whole entry, looked up): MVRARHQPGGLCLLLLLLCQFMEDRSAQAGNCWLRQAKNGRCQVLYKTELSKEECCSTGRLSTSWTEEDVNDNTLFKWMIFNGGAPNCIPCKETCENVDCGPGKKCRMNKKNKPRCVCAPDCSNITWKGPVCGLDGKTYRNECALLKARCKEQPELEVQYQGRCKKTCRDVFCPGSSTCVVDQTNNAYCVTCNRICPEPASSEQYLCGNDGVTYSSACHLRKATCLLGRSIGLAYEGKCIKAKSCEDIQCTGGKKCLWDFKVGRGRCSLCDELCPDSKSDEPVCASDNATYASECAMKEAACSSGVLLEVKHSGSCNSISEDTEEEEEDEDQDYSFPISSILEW
Streptavidin (Streptomyces avidinii), sequence (P22629 whole entry, looked up): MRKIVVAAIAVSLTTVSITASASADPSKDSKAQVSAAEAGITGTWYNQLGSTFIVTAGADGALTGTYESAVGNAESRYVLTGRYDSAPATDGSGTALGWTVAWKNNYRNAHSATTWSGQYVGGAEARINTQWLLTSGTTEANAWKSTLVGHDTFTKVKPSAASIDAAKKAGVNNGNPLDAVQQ

As to `COc1cc(NN2C(C(O)c3ccccc3)C=CC3C(=O)N(C)C(=O)C32)cc(OC)c1OC` (stereo not given), the composite z-score in experiment [1] was determined as 0.981; in experiment [2], 1.19; in experiment [3], 0.681; in experiment [4], 0.959; in experiment [5], 0.756; in experiment [6], 0.216. Moreover, the composite z-score was 0.229 in the experiment with Lefty1; 1.23 in experiment [8]; 0.107 in [10]; 0.194 in experiment [15]; 0.0184 in experiment [16]; -0.0091 with Torsin-1A (Homo sapiens) [17]. The composite z-score was determined as 0.576 with Torsin-1A (Homo sapiens) [18] and 0.36 in [19]. Besides, the z-score in experiment [7] was -0.109; in experiment [9] it was -1.69 (inactive); in [11], -2.51 (inactive); in experiment [12], -0.426 (inactive); in [13] it was 0.0603 (inactive); in [14] it was -0.126 (inactive).

In the case of `CCCCCN1CC=CC23O[C@@H]4C=CCOC(=O)[C@@H]4[C@H]2C(=O)N(CCO)[C@@H]3C1=O` (stereo not given in full), the composite z-score was 1.58 in [1]; -0.22 in experiment [2]; 0.0763 in experiment [3]; -1.05 in experiment [4]; -0.693 in experiment [5]; -0.903 in experiment [6]. Besides, the composite z-score in the experiment on Lefty1 is -0.306; in [8], -0.324; in experiment [10] it was -0.395; in experiment [15], -0.958; in [16] it was -0.205; with Torsin-1A (Homo sapiens) [17], 1.17. Further, the composite z-score with Torsin-1A (Homo sapiens) [18] was 1.78; in [19], -0.456. Besides, the z-score in [7] is -0.222; in [9], 0.056 (inactive); in experiment [11] it was -0.143 (inactive); in experiment [12], 1.13 (inactive); in experiment [13] it was -0.0818 (inactive); in [14], -0.585 (inactive).

With `COC(=O)[C@@]1(Cc2ccc(F)cc2)[C@H]2c3cc(C(=O)N(C)C)n(Cc4ccc(O)c(OC)c4)c3C[C@H]2CN1C(=O)c1ccccc1`, the composite z-score in [1] amounted to 1.15; in experiment [2], 0.575; in experiment [3], 0.489; in [4], 0.977; in [5], 0.0157; in experiment [6], 0.0287. Further, the composite z-score was -0.0615 in the experiment with Lefty1; 0.438 in [8]; 0.128 in experiment [10]; 0.575 in experiment [15]; -0.108 in [16]; 0.198 with Torsin-1A (Homo sapiens) [17]. For the same compound, the composite z-score with Torsin-1A (Homo sapiens) [18] is 0.484; in [19] it was -0.556. Also, the z-score is -1.18 in experiment [7]; 1.08 (inactive) in experiment [9]; -2.65 (inactive) in experiment [11]; -1.24 (inactive) in [12]; 0.387 (inactive) in experiment [13]; 0.0711 (inactive) in experiment [14].

In the case of `CC(C)C(=C=CC[C@@H](O)c1cccc(OCCO)c1)C[C@@H](O)COCc1ccccc1`, the composite z-score in [1] was 0.292; in experiment [2] it was 0.158; in experiment [3] it was -0.276; in experiment [4], 0.0013; in experiment [5] it was 0.844; in experiment [6], 0.34. The composite z-score in the experiment on Lefty1 was 0.318; in experiment [8] it was 0.866; in experiment [10], 0.139; in [15] it was -0.506; in experiment [16], -0.165; in the experiment with Torsin-1A (Homo sapiens) [17] it was -0.134. The values for the composite z-score (in the experiment with Torsin-1A (Homo sapiens) [18]; in experiment [19]) were -0.377 and 1.06, respectively. Also, the z-score in experiment [7] is 1.6; in experiment [9] it was -2.11 (inactive); in experiment [11] it was -2.36 (inactive); in [12] it was 0.232 (inactive); in experiment [13], 7.66 (inactive); in experiment [14], -1 (inactive).

For the compound `COC(=O)[C@@]1(Cc2ccccc2)[C@H]2c3cc(C(=O)N(C)C)n(CCn4cc([N+](=O)[O-])nc4C)c3C[C@H]2CN1C(=O)c1ccccc1`, the composite z-score is 0.735 in [1]; 0.858 in experiment [2]; 1.39 in experiment [3]; 0.989 in experiment [4]; 0.387 in experiment [5]; -0.163 in experiment [6]. For the same compound, the composite z-score in the experiment on Lefty1 is 0.216; in [8], 1.1; in experiment [10] it was 0.192; in experiment [15], 0.287; in [16] it was -0.147; with Torsin-1A (Homo sapiens) [17], 0.614. In addition, the composite z-score stood at 0.464 with Torsin-1A (Homo sapiens) [18] and 0.383 in [19]. In addition, the z-score in experiment [7] is -0.22; in [9] it was -0.0637 (inactive); in experiment [11] it was -0.65 (inactive); in experiment [12], 0.331 (inactive); in experiment [13], -0.379 (inactive); in experiment [14], 1.45 (inactive).
